An excerpt weighted towards active compounds, which were near 2.3% of everything screened.
Nrf2 ARE act: activates Nrf2 signaling; Potency, µM (highest dose often 46.1 µM), for the others: at the top dose activation, most hits filed as activators; AREc32 ARE-luciferase reporter (MCF7-derived line), luminescence, 24 h; AID 624171; 410,000 tested, 0.31% active; note: potency is the fitted concentration of half-maximal effect; % of control where 0% means no effect; nearly all actives have a fitted effect of over 65% in size
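Luminescent ARE reporter assay in AREc32_Fluc cells: overnight plating at 37 deg C, 24 hr compound incubation, Steady-Glo added, 30 min RT before reading.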
A549 viability: counter-screen for Nrf2 inhibitors: cytotoxicity in A549 cells | Potency, µM (highest dose often 46 µM), without a hit: at the highest dose activity change, negative = cytotoxicity, most hits filed as inhibitors | A549 ARE-Fluc cells, CellTiter-Fluor viability, 18-24 h | 390,000 tested, 0.16% active; note: potency is the fitted concentration of half-maximal effect; % is set by controls: 0 for no effect and ±100 for the full control effect
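Cytotoxicity counterscreen: CellTiter-Fluor fluorescence was measured in A549 ARE_Fluc cells after 18-24 h of compound exposure in a concentration series. The subsequent BugLite luminescent read reports ARE-luciferase activity.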
IL2 activator: activates IL-2 in a cell-based reporter assay | AID 652025 | IL-2 activation reporter assay, cell-based qHTS; stimulated with anti-CD3/CD4/CD28 beads; in transgenic mouse T cells | 360,000 tested, 0.065% active | activation, % (series mostly up to about 46 µM); in the data active = activation above about 50%; inconclusive = mostly about 30% to 49%; note: 0% is about no effect
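Screening format: compound pinned onto unstimulated transgenic mouse T cells, 60 min incubation, then anti-CD3/anti-CD4/anti-CD28 bead stimulation for 18 hours at 37 degrees C, followed by EGFP and DsRed detection.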
Nrf2 block: Nrf2 pathway inhibition; A549 ARE-Fluc reporter, luciferase luminescence, 18-24 h; Potency, µM (doses to about 46 µM), without a hit: at the highest dose activity change, negative = inhibition, hits mostly inhibitors; 360,000 tested, 2.1% active; AID 504444; note: potency is the fitted concentration of half-maximal effect; % is set by controls: 0 for no effect and ±100 for the full control effect; nearly all actives have a fitted effect of over 60% in size
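In this cell-based qHTS, ARE-driven firefly luciferase in A549 cells reports Nrf2 activity; the luminescent signal after BugLite lysis is the measured value, with a prior CellTiter-Fluor read for cell health.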
* = called active by the depositor; ? = inconclusive; nt = no result given; [ ] = remark or other dose. Unless noted, calls come from the whole dose curve; as a rule, active = well fitted curve in the direction sought with a large enough effect; inconclusive = small, poorly fitted or top-dose-only effect, or another doubt; inactive = no such curve, though single readings can be large; an effect the other way counts as inactive or inconclusive.

SMILES | Nrf2 ARE act | A549 viability | IL2 activator | Nrf2 block
O=C(Nc1nnc(-c2ccccc2F)s1)C1CCCO1 (configuration not stated) | 3.2µM* | -2% | 0 | ?
Cn1c(NCc2ccco2)nc2c1c(=O)n(Cc1ccc(Cl)cc1Cl)c(=O)n2C | 2% | -13% | -2 | 18µM*
O=C(CSc1ccc(-c2cccs2)nn1)Nc1cccc(F)c1 | 7% | 0% | nt | 21µM*
CSc1ncccc1C(=O)Nc1nc2ccc(Oc3ccccc3)cc2s1 | 8% | -7% | 0 | 10µM*
COc1ccc(CC(=O)NNC(=O)c2cnccn2)cc1 | -1% | 6% | 0 | 2%
CCC(Sc1nc2cc(OC)c(OC)cc2c(=O)n1CCc1ccc(Cl)cc1)C(=O)NCCOC (configuration not stated) | -1% | -5% | nt | nt
CCOc1ccccc1-c1nnc2n1N=C(c1ccc(OC)c(OC)c1)CS2 | nt | 1% | nt | ?
Oc1ccccc1C=NN=Cc1c(O)ccc2ccccc12 | ? | -8% | 52* | 5%
O=C(NCc1ccc(F)cc1)C1CCN(S(=O)(=O)c2ccc3c(c2)CCCN3C(=O)C2CCC2)CC1 | 1% | 0% | nt | nt
O=c1[nH]c(/C=C/c2ccccc2[N+](=O)[O-])nc2ccccc12 | 1.3µM* | 7% | 0 | 5%
COc1cc(C2SC[C@H]3C(=O)N(c4ccccc4)C(=O)N23)cc(OC)c1OC (some centres not stated) | 0% | 0% | nt | -2%
O=C(Cn1c(-c2cccs2)cc2ccccc21)NCCCN1CCN(c2ccccc2F)CC1 | -3% | ? | nt | ?
COc1cccc(NC(=O)CCc2c(C)nc3ncnn3c2C)c1 | 0% | 1% | nt | -4%
Cc1ccc2c(c1)-c1onc(C(=O)N(C)c3ccc(F)cc3)c1CO2 | 1% | 9% | nt | 17%
Cc1ccc(NC(=O)c2ccccc2F)cc1S(=O)(=O)N1CCCCCC1 | 6% | -11% | -4 | 16µM*
Cc1ccc(-c2nnc3c(C(F)(F)F)nc4ccccc4n23)cc1 | 0% | ? | -4 | 23µM*
CC(=O)c1ccccc1S(=O)(=O)N1CCN(c2nc(-c3cccs3)nc3ccccc23)CC1 | nt | 2% | nt | -20%
COc1ccccc1C(=O)NCc1nc2cccnc2n1Cc1ccc(F)cc1 | ? | 5% | nt | nt
O=C(/C=C/c1ccccc1Cl)Nc1cccc(S(=O)(=O)NC2=NCCCCC2)c1 | 15% | ? | 6 | 9.2µM*
COc1ccc(OC)c(CCNC(=O)Cn2nc(C)c3c(C)n(-c4ccc(C)cc4)nc3c2=O)c1 | 2% | -15% | -2 | 10µM*
Cc1ccccc1OCC(=O)NCC(=O)OC(c1ccccc1)c1ccccc1 | nt | 1% | nt | 5%
COc1ccc(S(=O)(=O)N(CC(=O)NCCc2ccccc2)c2ccc(Cl)cc2)cc1 | -1% | 1% | nt | 14%
COc1ccc(CNC(=O)[C@H](C)N2C(=O)N3CCc4c([nH]c5ccc(OC)cc45)[C@@]3(C)C2=O)cc1 | 0% | -1% | -1 | -8%
Cc1cc(C)c(C(=O)NC2CCCc3c2cnn3-c2cccc(C)c2C)o1 (configuration not stated) | 0% | -13% | -5 | ?
CCOc1ccc(C2c3c(ncn(-c4ccccc4)c3=N)Oc3ccc4ccccc4c32)cc1OCC (configuration not stated) | nt | 21µM* | nt | 16µM*
SMILES | Nrf2 ARE act | A549 viability | IL2 activator | Nrf2 block
c1ccc(-c2nnc(-c3ccncc3)o2)cc1 | 4% | 23% | -1 | ?
O=C(CSc1nc(=O)n(Cc2ccco2)c2c1CCC2)NCc1ccccc1 | -1% | 17% | nt | nt
COc1ccc(-c2cn(-c3ccccc3)c3[n+]2CCS3)cc1 | 2% | -12% | -5 | 2.6µM*
COc1ccc(NC(=O)/C(C#N)=C/c2c(C)nn(-c3ccc(F)cc3)c2Cl)cc1OC | 16µM* | -18% | -2 | ?
COc1ccc(C(=O)Nc2ccc(C)c(S(=O)(=O)N3CCCCCC3)c2)cc1 | 2% | -19% | -1 | 21µM*
CCOC(=O)C1CCCN(C(=O)c2ccc3c(c2)N(C)C(=O)/C(=C/c2ccccc2Cl)S3)C1 (configuration not stated) | 2% | -14% | -4 | 23µM*
O=C(Nc1ccc(N2CCOCC2)nc1)c1ccc(Cl)cc1 | 0% | -20% | 0 | 21µM*
Cc1ccccc1OCc1nc2ccccc2c(=O)n1/N=C/c1c[nH]c2ccccc12 | 6% | ? | -3 | ?
COc1ccc(-c2csc(NC(=O)CSCC(=O)Nc3cc(C)on3)n2)cc1 | 6% | 0% | 1 | 5%
Nc1c(-c2ccccc2)c(CSc2nc3ccccc3[nH]2)nn1-c1ccc(Cl)cc1 | 0% | ? | 0 | ?
O=C(Nc1nnc(N2CCCCCC2)s1)Nc1cc(F)ccc1F | 0% | -2% | nt | 25%
CO/N=C/c1ccc(N2CCN(C(=O)c3ccc(F)cc3)CC2)c([N+](=O)[O-])c1 | 0% | -25% | 4 | 10µM*
c1csc(-c2nnc(N3CCCCCC3)c3ccccc23)c1 | 13µM* | 0% | -4 | 9%
CCC(=O)N1CCc2cc(S(=O)(=O)NCCC(=O)N3CCN(c4cccc(C)c4)C(C)C3)ccc21 (configuration not stated) | 1% | 2% | 0 | 18µM*
Cc1ccc(Oc2c(C(N)=O)cc([N+](=O)[O-])cc2[N+](=O)[O-])cc1 | -3% | 4.1µM* | -3 | 5.8µM*
O=C(c1ccccc1)c1c2c(cc3sc4ccccc4[n+]13)-c1cccc3cccc-2c13 | 3% | 16µM* | 2 | 21µM*
Cc1ccc(Nc2nc(C(=O)NCc3ccco3)cs2)cc1 | 14% | nt | 2 | 9.2µM*
CCCCCNC(=O)c1cccc(S(=O)(=O)N2CC3(C)CC2CC(C)(C)C3)c1 (configuration not stated) | 0% | -17% | -1 | 26µM*
CC(C)Cn1c(SCC(=O)NC(=O)NC2CCCC2)nc2ccccc21 | 3% | ? | -1 | 18µM*
Cc1ccc(N(C(=O)c2snc(C(N)=O)c2N)C(C(=O)NCCC(C)C)c2ccco2)cc1 (configuration not stated) | 0% | ? | 0 | 23µM*
CCN(CC)Cc1cc(Nc2c3ccccc3nc3c4ccccc4n(C)c23)cc(CN(CC)CC)c1O | ? | 16µM* | 0 | ?
Cc1cc2c(s1)c1cnn(Cc3cccc(F)c3)c(=O)c1n2C | nt | 1% | nt | -12%
Cc1ccc(C(=O)Nc2cc3cc(Cl)ccc3oc2=O)cc1 | ? | 0% | nt | ?
CSc1cccc(NC(=O)C2CCN(S(=O)(=O)c3ccc4c(c3)NC(=O)CO4)CC2)c1 | 0% | -11% | -3 | 23µM*
COc1ccc(NC(=O)CN2C(=O)C(c3ccc(C(C)(C)C)cc3)=NC2(C)C)cc1Cl | 0% | -1% | nt | 13%
CSc1nc(Cl)c(Cc2ccc(OC(C)C)cc2)c(N(C)C)n1 | 2% | 14% | 0 | ?
Cc1ccccc1Nc1nc(Nc2ccccc2C)nc(SC2=NCCS2)n1 | 0% | -22% | -1 | 26µM*
CC(=O)Nc1cccc(S(=O)(=O)Nc2ccc(C)c(C)c2)c1 | nt | -1% | nt | ?
COc1ccc(S(=O)(=O)N(CCc2ccccc2)CC(=O)Nc2cccc(OC)c2)cc1 | 6% | -10% | nt | ?

Compound activity: PubChem BioAssay, National Center for Advancing Translational Sciences (NCATS)
